Measured values from paper PMC5700166.
Positions count from the first letter of the chain named.

Legend:
Assay in all cases: protein-binding microarray (PBM); PBM: ~300 nM protein, 6 mM HEPES pH 7.8, 80 mM KCl, 0.5 mM EDTA, 0.5 mM EGTA, 6% glycerol, 35 ng/ul poly-dIdC, 1% milk, 1 h, room temperature; Ap Aiptasia and Nv Nematostella (sea anemones) / Co Capsaspora / Aq Amphimedon (sponge) / Dm Drosophila / Hu human; RHD is the Rel homology domain; high values mean tight binding
Conditions in all cases: dsDNA, one strand shown
GST-Ap-NF-kB RHD = molecular target: T1, GST-Ap-NF-kB RHD (Exaiptasia pallida (Aiptasia), UniProt A0A913YAJ5 2-422)
T1 sequence: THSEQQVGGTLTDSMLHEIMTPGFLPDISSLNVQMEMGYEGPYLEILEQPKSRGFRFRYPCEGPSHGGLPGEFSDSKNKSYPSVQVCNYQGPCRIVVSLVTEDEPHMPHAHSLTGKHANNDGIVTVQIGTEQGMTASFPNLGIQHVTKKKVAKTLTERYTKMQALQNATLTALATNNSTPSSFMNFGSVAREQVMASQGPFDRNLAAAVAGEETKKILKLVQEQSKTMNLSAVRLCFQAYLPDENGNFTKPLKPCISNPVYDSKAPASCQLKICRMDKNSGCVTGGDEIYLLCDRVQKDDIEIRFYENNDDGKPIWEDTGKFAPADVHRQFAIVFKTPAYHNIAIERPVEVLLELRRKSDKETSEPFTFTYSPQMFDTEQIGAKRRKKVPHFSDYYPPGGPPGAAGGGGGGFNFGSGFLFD

[1] = molecular target: T2, GST-Nv-NF-kB (Cys allele) (Nematostella vectensis, UniProt E5G601 2-411)
T2 sequence: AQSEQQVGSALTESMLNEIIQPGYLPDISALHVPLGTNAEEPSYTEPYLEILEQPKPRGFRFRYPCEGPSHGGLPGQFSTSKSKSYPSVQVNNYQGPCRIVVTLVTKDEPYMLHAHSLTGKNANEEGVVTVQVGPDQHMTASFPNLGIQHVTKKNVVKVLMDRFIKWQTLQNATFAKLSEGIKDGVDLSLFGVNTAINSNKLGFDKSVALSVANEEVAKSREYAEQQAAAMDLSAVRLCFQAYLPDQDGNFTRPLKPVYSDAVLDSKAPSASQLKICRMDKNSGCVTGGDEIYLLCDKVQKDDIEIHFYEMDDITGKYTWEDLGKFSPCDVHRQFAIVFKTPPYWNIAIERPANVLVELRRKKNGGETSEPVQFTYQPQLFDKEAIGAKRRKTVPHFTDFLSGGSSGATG

[2] = molecular target: T3, GST-Nv-NF-kB (Ser allele) (Nematostella vectensis, UniProt A7UNT2 2-411)
T3 sequence: T2 sequence with Q21R, C66S, S207N, E215Q, V217A, E225K, A268E, D399E

GST-Aq-NF-kB = molecular target: T4, GST-Aq-NF-kB (Amphimedon queenslandica, UniProt A9Y5G7 2-389)
T4 sequence: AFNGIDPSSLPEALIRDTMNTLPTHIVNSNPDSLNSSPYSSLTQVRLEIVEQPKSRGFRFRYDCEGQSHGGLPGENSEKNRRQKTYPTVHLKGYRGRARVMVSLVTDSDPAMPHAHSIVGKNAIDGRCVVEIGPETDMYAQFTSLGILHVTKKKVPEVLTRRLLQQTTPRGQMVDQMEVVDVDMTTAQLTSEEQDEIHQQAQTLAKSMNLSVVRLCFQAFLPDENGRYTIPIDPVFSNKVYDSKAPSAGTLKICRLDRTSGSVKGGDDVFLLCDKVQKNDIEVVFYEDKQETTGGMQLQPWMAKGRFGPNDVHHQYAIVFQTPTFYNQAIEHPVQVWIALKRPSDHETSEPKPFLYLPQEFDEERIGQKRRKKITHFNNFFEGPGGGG

GST-Hu-p50 = GST-Hu-p50 (Homo sapiens, UniProt P19838 7-356)
GST-Co-NF-kB = molecular target: T5, GST-Co-NF-kB (Capsaspora owczarzaki, UniProt F1ARL5 200-546)
T5 sequence: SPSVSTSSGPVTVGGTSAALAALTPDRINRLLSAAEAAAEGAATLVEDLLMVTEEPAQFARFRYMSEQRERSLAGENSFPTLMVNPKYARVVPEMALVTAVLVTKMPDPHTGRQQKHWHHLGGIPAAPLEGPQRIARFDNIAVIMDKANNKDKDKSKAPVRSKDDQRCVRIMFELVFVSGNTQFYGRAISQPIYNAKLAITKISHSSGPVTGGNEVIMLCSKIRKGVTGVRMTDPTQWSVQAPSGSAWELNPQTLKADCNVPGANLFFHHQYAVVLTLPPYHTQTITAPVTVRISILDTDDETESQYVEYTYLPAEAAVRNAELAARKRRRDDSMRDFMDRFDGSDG

GST-Hu-p50, sequence (P19838 7-356): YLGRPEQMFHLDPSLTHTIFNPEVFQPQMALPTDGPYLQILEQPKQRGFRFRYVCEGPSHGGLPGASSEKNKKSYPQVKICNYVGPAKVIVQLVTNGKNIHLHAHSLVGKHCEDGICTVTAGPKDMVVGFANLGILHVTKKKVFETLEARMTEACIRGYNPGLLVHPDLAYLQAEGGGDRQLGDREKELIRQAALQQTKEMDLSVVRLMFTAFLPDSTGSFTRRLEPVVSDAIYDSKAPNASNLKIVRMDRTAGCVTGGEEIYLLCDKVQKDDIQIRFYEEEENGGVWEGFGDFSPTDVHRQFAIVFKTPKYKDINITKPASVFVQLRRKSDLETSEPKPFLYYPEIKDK

| Sequence | binding signal (GST-Ap-NF-kB RHD) | binding signal [1] | binding signal [2] | binding signal (GST-Aq-NF-kB) | binding signal (GST-Hu-p50) | binding signal (GST-Co-NF-kB) |
| --- | --- | --- | --- | --- | --- | --- |
| CCGATTAACATCAGCTAGTCCCTTGATGTTAATCGGGTCTTGATTCGCTTGACGCTGCTG | 3.99 z-score | 3.63 z-score | 2.09 z-score | 3.06 z-score | 2.73 z-score | – |
| CCGATTAACATCAAAGGGGCTACTGATGTTAATCGGGTCTTGATTCGCTTGACGCTGCTG | 2.79 z-score | 3.08 z-score | 2.12 z-score | 3.2 z-score | 3.13 z-score | – |
| CCGATTAACATCACACATGCCCCTGATGTTAATCGGGTCTTGATTCGCTTGACGCTGCTG | 1.13 z-score | 1.37 z-score | 1.04 z-score | 1.68 z-score | 1.36 z-score | 1.12 z-score |
| CCGATTAACATCAAAATTTTCCGTGATGTTAATCGGGTCTTGATTCGCTTGACGCTGCTG | – | – | – | 1.74 z-score | 1.66 z-score | – |
| CCGATTAACATCAGGGAAAGCTATGATGTTAATCGGGTCTTGATTCGCTTGACGCTGCTG | 2.11 z-score | 3.99 z-score | 3.57 z-score | 3.54 z-score | 2.53 z-score | 2.65 z-score |
| CCGATTAACATCATATTTTCCCATGATGTTAATCGGGTCTTGATTCGCTTGACGCTGCTG | 2.18 z-score | 4.42 z-score | 5.61 z-score | 2.52 z-score | 4.15 z-score | 4.34 z-score |
| CCGATTAACATCAGACATTTCCCTGATGTTAATCGGGTCTTGATTCGCTTGACGCTGCTG | 2.94 z-score | 4.75 z-score | 4.39 z-score | 5.41 z-score | 3.59 z-score | 3.17 z-score |
| CCGATTAACATCAACTTTTTCCCTGATGTTAATCGGGTCTTGATTCGCTTGACGCTGCTG | 2.88 z-score | 4.79 z-score | 6.57 z-score | 3.16 z-score | 2.68 z-score | 5.52 z-score |
| CCGATTAACATCAATTGGGAAAATGATGTTAATCGGGTCTTGATTCGCTTGACGCTGCTG | 1.52 z-score | 2.96 z-score | 4.08 z-score | 1.4 z-score | 2.04 z-score | 2.47 z-score |
| CCGATTAACATCAAGGAGATTCCTGATGTTAATCGGGTCTTGATTCGCTTGACGCTGCTG | – | – | – | 1.73 z-score | – | – |
| CCGATTAACATCATCCCGGGAAATGATGTTAATCGGGTCTTGATTCGCTTGACGCTGCTG | 1.98 z-score | 2.94 z-score | 2.26 z-score | 2.23 z-score | 1.36 z-score | 3.63 z-score |
| CCGATTAACATCAGTATGGGAAATGATGTTAATCGGGTCTTGATTCGCTTGACGCTGCTG | 1.32 z-score | 2.39 z-score | 2.22 z-score | 1.79 z-score | 1.28 z-score | 2.14 z-score |
| CCGATTAACATCAATGTGGGAAATGATGTTAATCGGGTCTTGATTCGCTTGACGCTGCTG | 1.32 z-score | 2.75 z-score | 2.53 z-score | 1.55 z-score | 1.92 z-score | 2.85 z-score |
| CCGATTAACATCAGTCCCACAGATGATGTTAATCGGGTCTTGATTCGCTTGACGCTGCTG | 1.45 z-score | 1.55 z-score | – | 1.95 z-score | 2.52 z-score | – |
| CCGATTAACATCAAGGAAATTTCTGATGTTAATCGGGTCTTGATTCGCTTGACGCTGCTG | – | – | – | 1.71 z-score | 1.21 z-score | – |
| CCGATTAACATCAGAAATGCCCATGATGTTAATCGGGTCTTGATTCGCTTGACGCTGCTG | – | – | – | 1.69 z-score | 1.76 z-score | – |
| CCGATTAACATCAAGTGGGAAAATGATGTTAATCGGGTCTTGATTCGCTTGACGCTGCTG | 1.71 z-score | 4.11 z-score | 4.29 z-score | 2.08 z-score | 2.66 z-score | 2.91 z-score |
| CCGATTAACATCAGGATTATCCCTGATGTTAATCGGGTCTTGATTCGCTTGACGCTGCTG | 2.26 z-score | 2.9 z-score | 1.47 z-score | 5.15 z-score | 1.73 z-score | 2.37 z-score |
| CCGATTAACATCAAGAAATTCCGTGATGTTAATCGGGTCTTGATTCGCTTGACGCTGCTG | – | – | – | 1.24 z-score | 1.41 z-score | – |
| CCGATTAACATCAAAGAATTTCCTGATGTTAATCGGGTCTTGATTCGCTTGACGCTGCTG | – | – | – | 1.45 z-score | – | – |
| CCGATTAACATCAGGGAAAGATATGATGTTAATCGGGTCTTGATTCGCTTGACGCTGCTG | 2.67 z-score | 4.29 z-score | 4.52 z-score | 5.22 z-score | 3.62 z-score | 4.56 z-score |
| CCGATTAACATCAGCTATTTCCCTGATGTTAATCGGGTCTTGATTCGCTTGACGCTGCTG | 2.08 z-score | 3.01 z-score | 3.4 z-score | 3.31 z-score | 1.83 z-score | 2.17 z-score |
| CCGATTAACATCAGGGAATTGGATGATGTTAATCGGGTCTTGATTCGCTTGACGCTGCTG | 2.15 z-score | 3.52 z-score | 3.84 z-score | 2.8 z-score | 1.84 z-score | 1.88 z-score |
| CCGATTAACATCACGGCTTTTCCTGATGTTAATCGGGTCTTGATTCGCTTGACGCTGCTG | – | – | – | 1.72 z-score | – | – |
| CCGATTAACATCACCATGGGAAATGATGTTAATCGGGTCTTGATTCGCTTGACGCTGCTG | 1.25 z-score | 2.23 z-score | 1.45 z-score | 1.76 z-score | 1.98 z-score | 2.04 z-score |
| CCGATTAACATCAATCTTTTCCCTGATGTTAATCGGGTCTTGATTCGCTTGACGCTGCTG | 2.35 z-score | 4.39 z-score | 5.52 z-score | 3.34 z-score | 2.99 z-score | 3.98 z-score |
| CCGATTAACATCAGCACGGGAAATGATGTTAATCGGGTCTTGATTCGCTTGACGCTGCTG | 1.76 z-score | 2.98 z-score | 2.41 z-score | 2.77 z-score | 1.64 z-score | 2.59 z-score |
